From PubChem BioAssay AID588852 (The Scripps Research Institute Molecular Screening Center, 2011)
Among all 360,000 compounds or so, about 4,600 (1.3%) were called active.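 The calls were made as follows: active = percent inhibition above its own plate's cutoff, namely the mean of that plate's compound wells plus 3 SD; inactive = the rest.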 For the sample, actives were picked, then their nearest neighbours and some compounds at random.

What follows are molecules tested against Muscarinic acetylcholine receptor M1 (Homo sapiens) (UniProt P11229) (assay: human M1 muscarinic receptor antagonists, primary screen, CHO-K1 cells, Fluo-8 calcium fluorescence, 1536-well (AID 588852;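 also: peak over basal fluorescence ratio during 140 s after agonist addition; 0% = ACh EC80 plus DMSO and 100% = DMSO alone without agonist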)). Details: CHO-K1 hM1, Fluo-8 calcium fluorescence, ACh EC80 antagonist; at 3 µM; hits give high values.
Muscarinic acetylcholine receptor M1 (Homo sapiens), sequence (P11229 whole entry, looked up): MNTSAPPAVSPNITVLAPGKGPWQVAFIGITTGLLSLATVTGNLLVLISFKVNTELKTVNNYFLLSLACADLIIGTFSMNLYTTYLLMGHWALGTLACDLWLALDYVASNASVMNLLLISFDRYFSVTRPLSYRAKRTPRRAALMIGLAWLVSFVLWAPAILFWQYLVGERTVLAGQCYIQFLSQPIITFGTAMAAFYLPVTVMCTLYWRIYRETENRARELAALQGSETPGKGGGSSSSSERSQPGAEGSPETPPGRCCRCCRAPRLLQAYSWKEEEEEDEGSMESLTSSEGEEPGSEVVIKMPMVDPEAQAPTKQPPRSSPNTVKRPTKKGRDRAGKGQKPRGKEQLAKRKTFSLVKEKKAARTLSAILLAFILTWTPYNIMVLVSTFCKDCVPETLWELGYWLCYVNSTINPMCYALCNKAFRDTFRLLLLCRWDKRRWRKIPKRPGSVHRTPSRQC

inhibition, inactive:
O=C(Nc1ccc(F)cc1)C1CCN(C(=O)c2ccc([N+](=O)[O-])cc2)CC1 -0.31%
Cc1ccc(CC(=O)Nc2ccc(S(=O)(=O)N3CCOCC3)cc2)cc1C -11.9%
CC(=O)Nc1cccc(Nc2ccc(C#N)cc2)c1 -8.06%
C=C(C)c1cccc(C(C)(C)NC(=O)NC2CCCC2)c1 -0.33%
Cc1ccc(C(=O)NCC(=O)NCc2cc(=O)n(C)c(=O)n2C)cc1 -9.92%
COC(=O)CCCC1=CC2=C(c3ccccc3)C(=O)C(C)(OC(=O)C3CCCC3)C(=O)C2=CN1c1ccc(OC)cc1 (stereo not given) 4.39%
NC1=NC(=O)C2(COC(c3ccccc3Cl)OC2)S1 (stereo not given) -9.62%
CCCc1noc2c1/C(=N\O)CCC2 -7.37%
CN1OC[C@@H]2CN(C(=O)c3cccc4ccccc34)[C@H](c3ccc(N4CCCCC4)cc3)C[C@@H]21 19.7%
CCS(=O)(=O)Nc1ccc(C2=NN(S(=O)(=O)c3ccc(F)cc3)C(c3ccco3)C2)cc1 (stereo not given) -7.75%
Cc1ccc(NC(=O)[C@H](Cc2ccccc2)NC(=O)CC[C@H]2O[C@@H](n3ccc(=O)[nH]c3=O)[C@H](O)[C@@H]2O)cc1C -1.88%
COc1ccc(NC(=O)c2cc(-c3cc(OC)c(OC)c(OC)c3)nc3ccccc23)c(OC)c1 -10.6%
COc1ccccc1C(=O)NCCC(=O)NCC(c1ccco1)N1CCCCC1 (stereo not given) -5.11%
CC(C)(C)S(=O)N1Cc2cc(C(=O)NCCCN3CCOCC3)nc(-c3cccc(-c4cc5ccccc5o4)c3)c2[C@H]1CCO (stereo not given in full) -16.2%
Fc1ccc(-n2c(Cc3ccccc3)nnc2SCc2nc(-c3ccc(Cl)cc3)no2)cc1 -1.38%
CCOC(=O)N1CCN(S(=O)(=O)c2ccc(C(=O)Nc3ccc(F)cc3F)cc2)CC1 5.69%
CCN(Cc1ccncc1)C(=O)c1cccc(S(=O)(=O)N2CCOCC2)c1 -4%
O=C(CNS(=O)(=O)c1ccc2ccccc2c1)Nc1ccc(F)c(F)c1F -2.2%
O=C(CN1CCN(c2ccc(F)cc2)CC1)Nc1cccc(C(F)(F)F)c1 -30.1%
Oc1cccc2cc(-c3ccncc3)cnc12 -21.3%
CCc1ccc2c(c1)NC(=O)C2(C)Cc1ccc(OC(F)(F)F)cc1 (stereo not given) -13.1%
O=C(/C=C/[C@H]1O[C@@H](n2cnc3c(NC(=O)c4ccccc4)ncnc32)[C@H](O)[C@@H]1O)NCc1ccccc1 -2.88%
COc1ccc(C2CC(c3cccs3)=NN2C(=O)COC(=O)c2cc3ccccc3cc2O)cc1OC (stereo not given) -1.73%
CCN(CC(=O)Nc1ccc(S(=O)(=O)N2CCCC2)cc1)CC(=O)Nc1cccc(OC)c1 -10.7%
CCOc1ccc(CCNC(=O)COC(=O)C2CCN(S(=O)(=O)c3ccccc3)CC2)cc1OCC -4.87%
CN(C)N(C)C(=O)C(O)(c1ccccc1)c1ccccc1 17.7%
O=C(COc1cccnc1[N+](=O)[O-])Nc1ccc(Cl)cc1F 3.68%
FC(F)(F)c1cccc(N/N=C/c2ccccc2)c1 -6.47%
COC(=O)c1ccc(NC(=O)CN(c2ccc(C)cc2)S(=O)(=O)c2c(C)n[nH]c2C)cc1 -8.36%
NC(=O)c1nsc(C(=O)N(CC(=O)NCc2ccc(F)cc2)Cc2ccco2)c1N -9.5%
COC(=O)C1(S(=O)(=O)C2(C(=O)OC)CCCC2)CCCC1 -1.25%
Cc1ccc(-c2ccnc3nc(Sc4ncc(C(F)(F)F)cc4Cl)nn23)cc1 -1.4%
COc1ccc(S(=O)(=O)N2CCCCCC2)cc1C(=O)N(C)Cc1cccc(OC)c1OC -2.19%
COc1ccc(/C=C2\SC(=S)N(CCC(=O)N3CCOCC3)C2=O)cc1OC -11%
O=S(=O)(c1cccs1)N1CCN(CCOc2ccccc2)CC1 -13.2%
CCOC(=O)Nc1ccc2c(c1)N(C(=O)CCN1CCN(CCO)CC1)c1ccccc1CC2 16.4%
COc1cc(OC)cc(C(=O)NNC(=O)CNC(=O)c2ccc(Br)o2)c1 15.6%
C=C(C)c1cccc(C(C)(C)NC(=O)N2CCN(c3ncccn3)CC2)c1 -3.97%
CCC(C)Sc1nc2c(cnn2-c2ccc(F)cc2)c(=O)[nH]1 (stereo not given) -10.5%
O=C(CCN1CCN(c2ccccc2)CC1)NNC(=S)Nc1ccccc1 17.2%
COc1cccc(NC(=O)C2c3cc(OC)c(OC)cc3C(=O)N(C)C2c2cccnc2)c1 (stereo not given) -10.6%
COc1ccc(NC(=O)C2Cc3c(-c4ccc5c(c4)OCO5)ccnc3O2)cn1 (stereo not given) -14.1%
CN[C@H]1C[C@H]2c3cc(Oc4ccccc4C)ccc3CCN2C(=O)[C@H]1[C@H](C)O -8.68%
COc1ccc(Cc2nc3ccc(C(=O)N4CCC(N(C)C)C4)cc3o2)cc1 (stereo not given) 3.18%
CN(C)CCNC(=O)c1cccc(-c2cnc3c(NC=O)cc(-c4cccc(C(F)(F)F)c4)cn23)c1 2.76%
CC(C)(C)NC(=O)CSC(=Nc1ccccc1F)NC#N -1.14%
COc1ccc(C2=Nc3ccccc3NC(=O)C2N(C(=O)c2cc3ccccc3[nH]2)c2ccccc2)cc1 (stereo not given) -26.4%
O=C(Nc1cccc2c1N(C(=O)c1ccco1)CCC2)c1ccco1 -11.2%

inhibition, active:
CC(CCc1ccc(O)cc1)NCc1ccc(Cl)cc1Cl (stereo not given) 30.2%
CCOC(=O)C1CCN(Cc2nnc(-c3cccc(Br)c3)o2)CC1 35.9%
Cn1c(CCN2CCN(c3ccccn3)CC2)nc2cc(NS(=O)(=O)c3ccc(F)cc3)ccc21 69.9%
CC(=O)Nc1ccc(CN2CCC(Oc3ccc(C(=O)N4CCCC4)cc3)CC2)cc1 53.8%
Cc1ccc(S(=O)(=O)N2CCN(c3ncnc4ccccc34)CC2)cc1 35.8%
COc1ccc(C(c2nnnn2C2CCCC2)N2CCN(C/C=C/c3ccccc3)CC2)cc1 (stereo not given) 48.7%
CN(Cc1ccccc1)C(=O)CCC1CCN(C(=O)c2ccco2)CC1 31.3%
CCN1CCN(c2c(Cl)cccc2NC(=O)c2ccc(Br)o2)CC1 33%
CSCCC(NC(=O)c1ccccc1)C(=O)N1CCN(Cc2ccc(Cl)cc2)CC1 (stereo not given) 31.4%
CCN1CCC2(CC1)N=C(c1ccc(F)cc1)C(=S)N2C(=O)c1ccc(C)cc1 90.6%
O=C(NCc1ccccc1CN1CCCC1)C1CCN(S(=O)(=O)c2ccc(Cl)cc2)CC1 35.7%
CCCCOC(=O)c1ccc(N2C(=O)CC(N3CCN(C/C=C/c4ccccc4)CC3)C2=O)cc1 (stereo not given) 23.9%
